Potency and outcome data for 20 molecules are collected here from PubChem BioAssay (NCATS).

Test [1] is described as follows: Quantitative high throughput screen for delayed death inhibitors of the malarial parasite plastid, 96 hour incubation (AID 488745). Further: nearly all actives have a fitted effect of over 70% in size. Further: potency means the concentration at half of the fitted maximal effect. Put shortly:
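Readout is firefly luciferase luminescence from an integrated reporter in P. falciparum; lower signal marks inhibited growth. Cultures at 2% hematocrit and 0.1% parasitemia were treated with compound across two generations (96 h, 37 C, 5% CO2).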

The nature of test [2]: Quantitative high throughput screen for delayed death inhibitors of the malarial parasite plastid, 48 hour incubation (AID 488752). Further: nearly all actives have a fitted effect of over 65% in size. Further: potency means the concentration at half of the fitted maximal effect. A digest of the protocol:
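First, compound was pinned into RPMI 1640 medium containing 0.5% Albumax. Next, reporter-parasite-infected erythrocytes were added to 2% hematocrit and 0.1% parasitemia. After 48 h at 37 C under 5% CO2, luciferase detection reagent was added and luminescence read.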

Test [3] concerns the target Thioredoxin reductase 1, cytoplasmic (Rattus norvegicus) (UniProt O89049). The test can be described thus: qHTS Assay for Substrates of Mammalian Selenoprotein Thioredoxin Reductase 1 (TrxR1) (AID 488772).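 Further: series mostly up to about 57 µM; a drop in NADPH fluorescence below the no-compound background marks a TrxR1 substrate.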 A digest of the protocol:
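In this dual-purpose format, potential substrates are identified from the first fluorescence read after selenite addition, not from the 8-minute delta. Rat enzyme is preincubated with NADPH and then with compound at ~22 deg C.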
In general terms: In qHTS, concentration-response curves come from the screen itself.

For test [4] the target is unchanged. The test can be described thus: qHTS Assay for Inhibitors of Mammalian Selenoprotein Thioredoxin Reductase 1 (TrxR1) (AID 488773). Further: nearly all actives have a fitted effect of over 40% in size. Further: potency means the concentration at half of the fitted maximal effect. Conditions: Potency: inhibition. A digest of the protocol:
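Inhibition is scored from the loss of NADPH fluorescence between first and last reads of an 8-min kinetic run. Selenite (400 uM) was the substrate, added after 15 min compound preincubation at room temperature.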

The target in test [5] is Flap endonuclease 1 (Homo sapiens) (UniProt P39748). The test can be described thus: qHTS Validation Assay for the Inhibitors of Human Flap endonuclease 1 (FEN1) (AID 488816). A digest of the protocol: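 Enzyme reagent 10 nM; cpds pinned; 15 min RT preinc.; substrate 50 nM final; reads t=0 and 15 min; no-enzyme buffer wells as neg. control; normalized data, 4-parameter Hill fit.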
Chain of Flap endonuclease 1 (Homo sapiens) (P39748 whole entry, looked up): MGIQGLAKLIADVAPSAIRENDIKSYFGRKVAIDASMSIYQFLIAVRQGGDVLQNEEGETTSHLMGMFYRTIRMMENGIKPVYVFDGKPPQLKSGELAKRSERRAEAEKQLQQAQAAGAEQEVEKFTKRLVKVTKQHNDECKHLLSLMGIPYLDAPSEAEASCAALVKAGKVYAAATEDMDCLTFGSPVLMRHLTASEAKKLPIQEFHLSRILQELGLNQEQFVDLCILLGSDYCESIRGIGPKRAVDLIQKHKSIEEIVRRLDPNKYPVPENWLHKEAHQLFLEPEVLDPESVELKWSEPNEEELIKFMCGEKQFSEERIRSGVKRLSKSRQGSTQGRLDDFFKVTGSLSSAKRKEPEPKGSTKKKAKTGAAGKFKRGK

The target of test [6] is M-phase phosphoprotein 8 (Homo sapiens) (UniProt Q99549). The test can be described thus: qHTS Validation Assay for Inhibitors for MPP8 Chromodomain Interactions with Methylated Histone Tails (AID 488949). Further: nearly all actives have a fitted effect of over 55% in size. Further: potency means the concentration at half of the fitted maximal effect. Put shortly: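 Chemiluminescent proximity assay: histidine-tag capture via nickel acceptor beads, biotin peptide via streptavidin donor beads. Protein and peptide each at 50 nM, pH 7.4, with 30 min incubations at room temperature for complex formation, compound exposure and bead binding.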
Chain of M-phase phosphoprotein 8 (Homo sapiens) (Q99549 whole entry, looked up): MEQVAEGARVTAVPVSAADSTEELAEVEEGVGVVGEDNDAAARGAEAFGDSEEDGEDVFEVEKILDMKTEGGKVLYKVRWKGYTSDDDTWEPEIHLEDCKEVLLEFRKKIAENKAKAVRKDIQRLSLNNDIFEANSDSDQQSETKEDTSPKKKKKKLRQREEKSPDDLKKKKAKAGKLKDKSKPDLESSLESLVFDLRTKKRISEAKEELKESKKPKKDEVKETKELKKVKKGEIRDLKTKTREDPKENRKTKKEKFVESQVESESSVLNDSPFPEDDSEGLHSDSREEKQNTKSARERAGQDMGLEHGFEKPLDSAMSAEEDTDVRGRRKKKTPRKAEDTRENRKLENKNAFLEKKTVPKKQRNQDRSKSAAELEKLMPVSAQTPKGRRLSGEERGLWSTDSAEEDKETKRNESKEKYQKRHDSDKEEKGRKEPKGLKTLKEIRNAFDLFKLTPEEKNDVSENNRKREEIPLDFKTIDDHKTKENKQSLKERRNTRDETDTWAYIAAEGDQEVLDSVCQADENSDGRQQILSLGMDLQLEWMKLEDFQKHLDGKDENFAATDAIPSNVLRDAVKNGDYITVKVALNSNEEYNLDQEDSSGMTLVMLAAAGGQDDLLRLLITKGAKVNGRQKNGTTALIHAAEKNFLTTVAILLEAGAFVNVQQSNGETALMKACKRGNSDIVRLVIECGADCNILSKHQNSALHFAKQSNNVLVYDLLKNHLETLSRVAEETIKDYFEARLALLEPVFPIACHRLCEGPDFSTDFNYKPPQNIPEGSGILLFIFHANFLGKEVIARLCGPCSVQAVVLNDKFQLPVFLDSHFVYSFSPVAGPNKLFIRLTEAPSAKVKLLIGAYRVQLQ

In test [7] the target is Chromobox protein homolog 1 (Homo sapiens) (UniProt P83916). Put plainly: qHTS Validation Assay for Inhibitors of HP1-beta Chromodomain Interactions with Methylated Histone Tails (AID 488953). Further: nearly all actives have a fitted effect of over 50% in size. Further: potency means the concentration at half of the fitted maximal effect. A digest of the protocol:
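Disruption of preformed HP1-beta:H3K9me3 peptide complexes (both 50 nM, PBS pH 7.4 with 0.01% Tween-20) is measured by AlphaScreen after 30 min compound exposure at room temperature, using streptavidin donor and nickel chelate acceptor beads at 10 ug/mL final.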

The target of test [8] is Methanococcus maripaludis chaperonin (MmCpn) (UniProt Q6LX38). The test can be described thus: High-Throughput Screening for Modulators of Cytosolic Chaperonin Activity: MmCpn Primary Screen (AID 488978). A digest of the protocol:
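HTRF readout (320 nm excitation, 590/665 nm emission) of ADP generated by 50 nM MmCpn hydrolysing 30 uM ATP during 10 min at 37C; compound preincubated 5 min RT.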

Test [9] concerns the target Transient receptor potential cation channel subfamily V member 1 (Homo sapiens) (UniProt Q8NER1). Put plainly: HTS Assay for Compounds that Act as Enhancers of the Vanilloid Receptor 1 (AID 488979). A digest of the protocol:
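TRPV1 cells loaded with Fluo-8 calcium dye; compound added and Ca2+ signal (ex 480/em 520 nm) followed 3 min, then capsaicin at EC20 added and read 2 more min to detect enhancement.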

“And” between values parts separate entries of the source, which are not always exact repeats. Identical values can stand only once. Inconclusive results are not listed. The source made the active and inactive calls. The call rests on the fitted dose curve; in most records, active means well fitted curve in the direction sought with a large enough effect; inconclusive means small, poorly fitted or top-dose-only effect, or another doubt; inactive means no such curve, though single readings can be large; an effect the other way counts as inactive or inconclusive.

Chain of Thioredoxin reductase 1, cytoplasmic (Rattus norvegicus) (O89049 whole entry, looked up): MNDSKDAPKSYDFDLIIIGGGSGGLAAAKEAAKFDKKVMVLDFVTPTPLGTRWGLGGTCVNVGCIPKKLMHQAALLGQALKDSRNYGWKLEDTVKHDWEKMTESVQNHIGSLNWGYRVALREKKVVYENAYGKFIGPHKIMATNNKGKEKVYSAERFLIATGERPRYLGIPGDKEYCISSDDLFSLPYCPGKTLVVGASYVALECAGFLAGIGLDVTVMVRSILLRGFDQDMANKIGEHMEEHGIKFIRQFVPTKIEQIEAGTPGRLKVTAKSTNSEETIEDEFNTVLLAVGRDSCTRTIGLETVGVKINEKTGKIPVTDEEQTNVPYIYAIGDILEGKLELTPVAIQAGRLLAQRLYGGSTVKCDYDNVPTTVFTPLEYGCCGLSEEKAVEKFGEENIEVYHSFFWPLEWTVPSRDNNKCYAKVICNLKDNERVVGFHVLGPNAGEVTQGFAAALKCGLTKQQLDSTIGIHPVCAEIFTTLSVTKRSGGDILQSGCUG
Chain of Chromobox protein homolog 1 (Homo sapiens) (P83916 whole entry, looked up): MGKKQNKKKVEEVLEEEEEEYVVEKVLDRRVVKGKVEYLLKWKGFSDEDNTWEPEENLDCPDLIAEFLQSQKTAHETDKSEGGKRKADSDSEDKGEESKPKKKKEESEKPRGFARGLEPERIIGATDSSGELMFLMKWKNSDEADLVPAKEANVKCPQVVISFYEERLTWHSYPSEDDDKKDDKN
Chain of Transient receptor potential cation channel subfamily V member 1 (Homo sapiens) (Q8NER1 whole entry, looked up): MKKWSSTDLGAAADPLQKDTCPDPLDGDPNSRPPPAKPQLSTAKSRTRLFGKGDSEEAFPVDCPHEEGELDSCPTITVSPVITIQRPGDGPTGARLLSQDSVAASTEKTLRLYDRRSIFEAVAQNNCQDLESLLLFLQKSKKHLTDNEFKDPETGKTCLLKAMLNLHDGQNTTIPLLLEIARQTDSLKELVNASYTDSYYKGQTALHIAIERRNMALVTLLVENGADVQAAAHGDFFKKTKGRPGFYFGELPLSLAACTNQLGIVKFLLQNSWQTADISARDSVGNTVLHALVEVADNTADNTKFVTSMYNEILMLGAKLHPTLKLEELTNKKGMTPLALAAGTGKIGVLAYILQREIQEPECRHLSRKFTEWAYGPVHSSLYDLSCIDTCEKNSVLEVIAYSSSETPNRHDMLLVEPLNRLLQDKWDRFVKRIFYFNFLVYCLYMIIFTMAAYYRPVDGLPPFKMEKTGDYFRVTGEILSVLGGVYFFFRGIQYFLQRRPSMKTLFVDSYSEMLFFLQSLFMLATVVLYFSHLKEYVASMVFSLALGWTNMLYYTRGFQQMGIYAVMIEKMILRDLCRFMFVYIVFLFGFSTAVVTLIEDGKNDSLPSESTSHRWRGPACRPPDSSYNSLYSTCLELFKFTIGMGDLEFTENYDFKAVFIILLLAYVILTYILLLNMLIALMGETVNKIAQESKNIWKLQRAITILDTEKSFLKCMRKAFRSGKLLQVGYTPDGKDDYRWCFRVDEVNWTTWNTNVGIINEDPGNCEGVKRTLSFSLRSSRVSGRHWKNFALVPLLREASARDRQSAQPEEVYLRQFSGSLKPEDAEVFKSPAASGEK
Chain of Methanococcus maripaludis chaperonin (MmCpn) (Q6LX38 1-543): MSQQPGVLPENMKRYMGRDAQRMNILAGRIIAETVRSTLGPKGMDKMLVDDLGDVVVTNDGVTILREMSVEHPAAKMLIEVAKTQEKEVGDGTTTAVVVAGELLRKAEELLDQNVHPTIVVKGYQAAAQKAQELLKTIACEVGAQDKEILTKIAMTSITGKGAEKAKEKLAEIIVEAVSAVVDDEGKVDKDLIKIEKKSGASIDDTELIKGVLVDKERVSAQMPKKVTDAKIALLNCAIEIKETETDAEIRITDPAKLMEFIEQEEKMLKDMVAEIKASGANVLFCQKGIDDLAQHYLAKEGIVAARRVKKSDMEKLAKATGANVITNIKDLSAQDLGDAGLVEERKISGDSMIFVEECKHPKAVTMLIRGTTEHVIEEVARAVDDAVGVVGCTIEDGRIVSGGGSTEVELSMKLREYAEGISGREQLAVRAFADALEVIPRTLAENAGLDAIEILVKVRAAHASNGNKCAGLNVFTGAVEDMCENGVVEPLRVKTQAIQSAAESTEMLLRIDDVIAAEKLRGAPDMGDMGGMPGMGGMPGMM

Consider `O=C(O)c1cc([N+](=O)[O-])ccc1NCCCc1ccccc1`, for which the Potency result in test [1], in test [2], in [3], in test [4], in test [5] and in [6] was “inactive” in each case. Further, the Potency entry in [7] is “inactive”. Also, the result in [8] and in test [9] was inactive.

Turning to `O=C(O)[C@@H]1C[C@@H](C(=O)O)N1`, the Potency entry in [1], in test [2], in test [3], in [4], in test [5] and in test [6] was “inactive” throughout. In [7], the Potency result is “inactive”. Also, the result in [8] and in [9] was inactive.

With `COc1cc(C(O)CO)ccc1OS(=O)(=O)O` (stereo not given), the Potency result in [1], in [2], in [3], in test [4], in test [5] and in [6] was “inactive” in each case. Besides, in test [7], the Potency entry is “inactive”. For the same molecule, the call in test [8] and in test [9] was inactive.

On to `CCCN(CC1CC1)c1nc(C)nc(Nc2c(Cl)cc(Cl)cc2Cl)c1Cl`, for which the Potency in [1] is 2330 nM (active); in [2], 2620 nM (active). In addition, the Potency entry in [3], in test [4], in test [5], in test [6] and in [7] was “inactive” throughout. Further, the molecule was classed as inactive in [8] and in test [9].

For `c1cnc2c(c1)ccc1cccnc12`, the Potency was 1850 nM (active) in test [1] and 2940 nM (active) in [2]. Further, the Potency result in [3], in test [4], in test [5], in test [6] and in [7] was “inactive” throughout. The result in test [8] and in [9] was inactive.

`COc1ccccc1N1CCN(CCCCNS(=O)(=O)c2cccc3c(N(C)C)cccc23)CC1`: the Potency result in [1], in test [2], in [3], in [4], in test [5] and in test [6] was “inactive” each time. Further, the call in test [8] and in test [9] was inactive.

With `CCCCCCCCCCCCCCCCCCNC(=O)OCC(COP(=O)([O-])OCC[n+]1ccsc1)OC` (stereo not given), the Potency entry in [1], in test [2], in test [3], in test [4] and in test [5] was “inactive” each time. In addition, the call in test [8] and in [9] was inactive.

As to `CC(C)Cc1ccc([C@H](C)C(=O)O)cc1`, the Potency entry in test [1], in [2], in [3], in [4], in test [6] and in [7] was “inactive” each time. In addition, the result in test [8] was inactive.

With `Ic1ccc(N2CCN(Cc3c[nH]c4ncccc34)CC2)cc1`, the Potency entry in [1], in [2], in test [3], in [4], in test [5] and in [6] was “inactive” each time. Moreover, the molecule was classed as inactive in test [8] and in test [9].

As to `CC(=O)N[C@H](C(=O)O)C(C)(C)SN=O`, the Potency entry in test [1], in [2], in test [3], in [4], in test [5] and in test [6] was “inactive” each time. Moreover, the Potency entry in [7] is “inactive”. Also, the molecule was called inactive in test [8] and in [9].

On to `COC1=C(OC)C(=O)c2ccccc2C1=O`, for which the Potency result in test [1], in test [2], in [3], in test [4], in test [5] and in test [6] was “inactive” each time. For the same molecule, the Potency entry in test [7] is “inactive”. Further, the molecule was called inactive in [8] and in [9].

As to `O=C1O/C(=C/Br)CCC1c1cccc2ccccc12` (stereo not given), the Potency result in test [1], in test [2], in test [3], in test [5] and in test [7] was “inactive” each time. Further, in test [4], the Potency was 2670 nM (active). For the same molecule, the molecule was classed as inactive in [8] and in [9].

For the molecule `NCCCCC(=O)O`, the Potency result in [1], in [2], in test [3], in test [4], in test [5] and in test [6] was “inactive” throughout. The molecule was called inactive in test [8] and in test [9].

Consider `c1ccc(-c2ccccn2)nc1`, for which the Potency result in test [1], in test [2], in test [3], in [4], in test [5] and in test [6] was “inactive” in each case. Besides, the Potency entry in [7] is “inactive”. In addition, the call in [8] and in test [9] was inactive.

Regarding `COc1cccc(OC)c1OCCNCC1COc2ccccc2O1` (stereo not given), the Potency result in test [1], in [2], in test [3], in test [4], in test [5] and in test [6] was “inactive” throughout. For the same molecule, the molecule was classed as inactive in [8] and in [9].

For the molecule `N#C/C(=C\c1ccc(O)c(O)c1)C(=O)NCCCc1ccccc1`, the Potency result in test [3], in [4] and in test [5] was “inactive” throughout. Also, the Potency in test [6] is 7.08 µM (active) and 8.44 µM (active); in [7], 5620 nM (active). Besides, the outcome in test [8] and in test [9] was inactive.

With `COc1ccc2c(c1)CCC1C2CC[C@@]2(C)C1CC[C@@H]2NCCCCCCN1C(=O)CCC1=O` (stereo not given in full), the Potency entry in test [3], in test [4], in [5] and in test [6] was “inactive” throughout.

On to `CNc1ncnc2c1ncn2[C@@H]1O[C@H](CO)[C@@H](O)[C@H]1O`, for which the Potency entry in test [3], in test [4], in test [5], in test [6] and in test [7] was “inactive” each time. For the same molecule, the call in [8] was inactive.

Turning to `O=S(=O)(c1cccc2c(I)cccc12)N1CCCNCC1`, the Potency result in test [1], in [2], in test [3], in test [5] and in [6] was “inactive” throughout. For the same molecule, the molecule was classed as inactive in test [8].

Consider `CCOC(=O)C1=C(C)NC(C)=C(C(=O)OCC)C1c1c(F)c(F)c(F)c(F)c1F`, for which the Potency result in [3], in test [4], in test [5], in test [6] and in test [7] was “inactive” each time. In addition, the molecule was called inactive in test [8].
